# Measurements taken from PubChem BioAssay (Tox21).
# A number with no mark means an inactive call. The source made the active and inactive calls. Calls follow the shape of the dose curve; as a rule, active = well fitted curve in the direction sought with a large enough effect in the repeat runs; inconclusive = weak or mixed curves; inactive = flat fitted curve, though single readings scatter.
# Assay: qHTS assay to test for compound auto fluorescence at 535 nm (green) in HEK293 cell free culture (AID 720682)
# Details: cell-free medium, green autofluorescence 485/535 nm, hits give high values; series mostly up to 91.3 µM
# Method in brief: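 No cells present: wells hold DMEM supplemented with 10% FBS, into which compound or vehicle is pinned. Green emission is then recorded (485 nm excitation, 535 nm emission) and scaled to fluorescein.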
# % is scaled to controls: 0 for no effect and ±100 for the full control effect.
Compound,outcome,activity change
CCOC(=O)C(C)(C)C,inactive,–
CCCCC(CC)C(=O)OC(C)C (configuration not stated),inactive,–
C[CH2][Ge]([Cl])([CH2]C)[CH2]C,inactive,–
Cc1nc([N+](=O)[O-])cn1-c1ccc([N+](=O)[O-])cc1,inactive,–
Cc1cccc(Nc2ccncc2S(=O)(=O)NC(=O)NC(C)C)c1,–,-0.379% [at 18.6 µM]
N#CCCOCCOCCC#N,inactive,–
CC(C)COC(=O)CCCCC(=O)OCC(C)C,inactive,–
CCc1nccnc1C,inactive,–
Cc1ncc([N+](=O)[O-])n1CC(O)CCl (configuration not stated),–,0.017% [at 18.6 µM]
CCOc1ccc(NC(=O)OC(C)C)cc1OCC,inactive,–
COc1cccc2sc(N)nc12,inactive,–
C[C@H](CCC(=O)O)[C@H]1CC[C@H]2[C@@H]3[C@H](O)C[C@@H]4C[C@H](O)CC[C@]4(C)[C@H]3C[C@H](O)[C@]12C,inactive,–
NCCc1ccn[nH]1,–,0.0838% [at 18.6 µM]
O=P(O)(O)OCC(O)CO (configuration not stated),inactive,–
CCC1Nc2cc(Cl)c(S(N)(=O)=O)cc2S(=O)(=O)N1 (configuration not stated),inactive,–
O=C(/C=C/c1ccccc1)NCCO,inactive,–

Compound,outcome,activity change
CCC(C)N (configuration not stated),inactive,–
CNC(=O)C(c1ccccc1)c1ccccc1,inactive,–
CCCOCCOCCOCCO,inactive,–
O=[Si]=O,inactive,–
C=CCOc1c(Br)cc(C(C)(C)c2cc(Br)c(OCC=C)c(Br)c2)cc1Br,inactive,–
CCCCOC(=O)[C@@H](C)Oc1ccc(Oc2ccc(C(F)(F)F)cn2)cc1,inactive,–
CCC(C)(CCC(C)C)C(=O)[O-].CCC(C)(CCC(C)C)C(=O)[O-].[Zn+2] (configuration not stated),inactive,–
CC(=O)OCC(=O)[C@@]1(O)[C@H](OC(C)=O)C[C@H]2[C@@H]3CCC4=CC(=O)C=C[C@]4(C)[C@@]3(F)[C@@H](O)C[C@@]21C,inactive,–
CC(C)COC(=O)COc1ccc(Cl)cc1Cl,inactive,–
CC(=O)c1ccc(OCC(=O)N2CCCCC2)cc1,inactive,–
CN=C(NC#N)NCCSCc1csc(N=C(N)N)n1,inactive,–
C[Si]1(C)N[Si](C)(C)N[Si](C)(C)N1,inactive,–
O=c1cc(O)c(Cl)c[nH]1,inactive,–
CCC(CO)CO,inactive,–
COC(/C=C(\C)CCC=C(C)C)OC,inactive,–
CC(C)(CO)[C@@H](O)C(=O)NCCCO,inactive,–
